High-throughput results: PubChem, National Center for Advancing Translational Sciences (NCATS)
Hits are enriched below; roughly 5.9% of the tested compounds scored in any of these assays.
TGFb inhibitor = blocks TGF-b signaling. HepG2 CAGA-GFP TGF-b/SMAD3 reporter, GFP fluorescence, 18 h; TGF-beta stimulated, 500 pg/mL final. 1.2% of 410,000 active. AID 588855. Potency, µM (doses to about 46.1 µM), without a hit: at the top dose activity, negative = inhibition, most hits filed as inhibitors; note: % is set by controls: 0 for no effect and ±100 for the full control effect; nearly all actives have a fitted effect of over 65% in size
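HEPG2 CAGA-GFP, 1000 cells/well; 2 h settle, 37 C; cpd via pin tool; TGF-b 500 pg/mL final; 18 h, 37 C; GFP imaging ex488/em500-530; %Activity normalised to -TGF-b and +DMSO controls; CRC fit, curve class.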
S2 tox = reduces viability in counter-screen for ATXN expression inhibitors | S2 cells (HEK-293 line with an ATXN2-luciferase reporter) viability, CellTiter-Fluor protease fluorescence, 24 h | Potency, µM (titrated, usually from 56.7 µM), actives largely listed as cytotoxic | 0.49% of 400,000 active | AID 651635; note: nearly all actives have a fitted effect of over 40% in size
KB-V1 cytotox = kills drug-selected multidrug resistant KB-V1 cells | AID 1347076 | 3.4% of 400,000 active | Potency, µM (doses to about 46.1 µM), usual class: cytotoxic | KB-V1 MDR cells viability, CellTiter-Glo, 72 h; note: % is set by controls: 0 for no effect and ±100 for the full control effect; nearly all actives have a fitted effect of over 60% in size
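Potencies derive from concentration-effect curves fitted to normalized luminescence (CellTiter-Glo) of KB-V1 cells treated for 72 h at 37 degrees C in phenol-red-free DMEM containing 10% FBS.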
ATXN2 expr inh = ATXN2 expression inhibition. HEK-293 ATXN2-luciferase reporter, luminescence, 24 h. Potency, µM (titrated, usually from 57 µM), for the others: top-dose activity change, negative = inhibition, most hits filed as inhibitors. 0.72% of 360,000 active; note: % is set by controls: 0 for no effect and ±100 for the full control effect; nearly all actives have a fitted effect of over 55% in size
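ATXN2-luciferase reporter cells (luciferase flanked by upstream and downstream ATXN2 gene portions) were treated 24 h at 37 °C with compounds at up to 57 uM. SteadyGlo luminescence gave expression; GF-AFC fluorescence gave viability.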
HepG2 tox-1 = kills HepG2 cells in TGF-b inhibitor counter-screen; HepG2 CAGA-GFP viability, ATP luminescence, 18 h; Potency, µM (top dose mostly 46.1 µM), inactives show at the top dose activity change, negative = cytotoxicity, hits mostly cytotoxic; 0.76% of 410,000 active
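HepG2 CAGA-GFP cells (1000/well, DMEM with 1% FBS) received compound, then TGF-beta at 500 pg/mL final, and were incubated 18 hours at 37 degrees C. Viability was read by CellTiter-Glo luminescence. Media-only wells were set as complete cell-killing and DMSO as no toxicity.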
KB-3-1 cytotox = KB-3-1 parental cell cytotoxicity | KB-3-1 viability, CellTiter-Glo ATP luminescence, 72 h | Potency, µM (doses to about 46.1 µM), actives largely listed as cytotoxic | 1.4% of 400,000 active | AID 1347075; note: % is set by controls: 0 for no effect and ±100 for the full control effect; nearly all actives have a fitted effect of over 60% in size
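Parental KB-3-1 adenocarcinoma cells in phenol-red-free DMEM with 10% FBS were pin-treated with compounds at several concentrations, incubated 72 h at 37 °C, and viability read by CellTiter-Glo luminescence; concentration-effect curves were fitted after normalization.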
TGFb confirm = TGF-b pathway inhibition, cherry-pick retest. HepG2 CAGA-GFP TGF-b reporter, GFP fluorescence, 18 h; cells stimulated with TGF-beta, 500 pg/mL. shares compounds with TGFb inhibitor. Potency, µM (series often up to 46.1 µM), for the others: at the top dose activity, negative = inhibition, hits mostly inhibitors. 63% of 1,600 active; note: % is set by controls: 0 for no effect and ±100 for the full control effect; nearly all actives have a fitted effect of over 65% in size
HepG2 tox-2 = toxic to HepG2 cells in TGF-b counterscreen. shares compounds with TGFb inhibitor. HepG2 CAGA-GFP viability, ATP luminescence, 18 h; cells stimulated with TGF-beta, 500 pg/mL. Potency, µM (top dose mostly 46.1 µM), for the others: at the top dose activity, negative = cytotoxicity, hits mostly inhibitors. 27% of 1,600 active. AID 720535; note: % is set by controls: 0 for no effect and ±100 for the full control effect; nearly all actives have a fitted effect of over 70% in size
TGFb CCL64 inh = TGF-b inhibition, CCL64 orthogonal assay; Potency, µM (top dose mostly 46.1 µM), for inactives: at the highest dose activity, negative = inhibition, most hits filed as inhibitors; 41% of 1,600 active; AID 720536; shares compounds with TGFb inhibitor; CCL64 CAGA-GFP reporter, TGF-b stimulated, GFP fluorescence, 18 h; note: nearly all actives have a fitted effect of over 65% in size
COP TGFb inh = validation of TGF-b inhibitors in HepG2 COP promoter reporter; Potency, µM (top dose mostly 46.1 µM), for the others: at the top dose activity, negative = inhibition, hits mostly inhibitors; HepG2 COP-GFP TGF-b reporter, GFP fluorescence, 18 h; cells stimulated by added recombinant TGF-beta; 3% of 1,600 active; AID 720537; shares compounds with TGFb inhibitor; note: nearly all actives have a fitted effect of over 70% in size
* hit, by the source's call; [ ] = remark or other dose. Calls come from the whole dose curve; as a rule, active = well fitted curve in the direction sought with a large enough effect; inconclusive = small, poorly fitted or top-dose-only effect, or another doubt; inactive = no such curve, though single readings can be large; an effect the other way counts as inactive or inconclusive. Potency is the fitted concentration of half-maximal effect.

How did CC1=C(C(=O)N(C(C)C)C(C)C)CC(CC(=O)NCCc2ccccn2)C(=O)N1Cc1ccc(C(C)(C)C)cc1 (stereo not drawn) do in these assays?
TGFb inhibitor: 8.91µM*; S2 tox: inconclusive; KB-V1 cytotox: inactive; ATXN2 expr inh: -20.2%; HepG2 tox-1: -67.5%; KB-3-1 cytotox: inactive; TGFb confirm: -20.8%; HepG2 tox-2: -12.8%; TGFb CCL64 inh: inconclusive; COP TGFb inh: 10.8%

How did CCC1CN(CCNC(=O)c2scc3c2OCCO3)Cc2cc(OC)ccc2O1 (stereo not drawn) do in these assays?
S2 tox: inactive

How did OC1(c2ccccc2)CCNCC1 do in these assays?
S2 tox: inactive; ATXN2 expr inh: -7.0%

How did O=C(/C(=N\Nc1ccc([N+](=O)[O-])cc1)Sc1nnnn1-c1ccccc1)c1ccccc1 do in these assays?
TGFb inhibitor: 7.94µM*; S2 tox: inactive; KB-V1 cytotox: 16.4µM*; ATXN2 expr inh: -31.9%; HepG2 tox-1: -40.2%; KB-3-1 cytotox: inactive; TGFb confirm: inconclusive; HepG2 tox-2: 23.1µM*; TGFb CCL64 inh: 20.6µM*; COP TGFb inh: 85.1%

Results for O=C(NCC1CCCO1)c1ccc(NC(=O)c2cccc(Cl)c2)cc1 (stereo not drawn) ?
TGFb inhibitor: -17.7%; S2 tox: inactive; KB-V1 cytotox: inconclusive; HepG2 tox-1: -22.9%; KB-3-1 cytotox: inactive

What do the screens show for `CO[C@H]1C[C@H](O[C@H]2[C@H](C)[C@@H](O[C@@H]3O[C@H](C)C[C@H](N(C)C)[C@H]3OC(C)=O)[C@@H](C)C[C@]3(CO3)C(=O)[C@H](C)[C@@H](OC(C)=O)[C@@H](C)[C@@H](C)OC(=O)[C@@H]2C)O[C@@H](C)[C@@H]1OC(C)=O`?
S2 tox: inactive

How did CCOC(=O)c1c(C)c(C(=O)NCc2ccc3c(c2)OCO3)c(C)n1CC do in these assays?
TGFb inhibitor: 3.3%; S2 tox: inactive; KB-V1 cytotox: inactive; ATXN2 expr inh: -2.0%; HepG2 tox-1: 5.2%; KB-3-1 cytotox: inactive

How did CN(c1ccc(F)cc1)S(=O)(=O)c1ccc(Cl)c(C(=O)Nc2ccc3c(c2)CCC3)c1 do in these assays?
TGFb inhibitor: 11.2µM*; S2 tox: inactive; KB-V1 cytotox: inactive; ATXN2 expr inh: -10.2%; HepG2 tox-1: 0.8%; KB-3-1 cytotox: inactive; TGFb confirm: inconclusive; HepG2 tox-2: -11.6%; TGFb CCL64 inh: -19.9%; COP TGFb inh: -7.3%

Results for COc1ccccc1-n1c(SC)nc2c(sc(=S)n2-c2ccccc2)c1=O ?
TGFb inhibitor: 0.0%; S2 tox: inactive; KB-V1 cytotox: inactive; ATXN2 expr inh: -12.6%; HepG2 tox-1: 10.9%; KB-3-1 cytotox: inactive

What do the screens show for `CN(C)S(=O)(=O)N1CCN(S(=O)(=O)c2ccc(F)cc2)CC1`?
TGFb inhibitor: 3.9%; S2 tox: inactive; KB-V1 cytotox: inactive; ATXN2 expr inh: 0.1%; HepG2 tox-1: -4.1%; KB-3-1 cytotox: inactive

Results for Cc1cc(C)cc(NC(=O)Cn2c(=O)oc3cc(S(=O)(=O)N4CCC(C)CC4)ccc32)c1 ?
TGFb inhibitor: 7.94µM*; S2 tox: inactive; KB-V1 cytotox: inactive; ATXN2 expr inh: inconclusive; HepG2 tox-1: 7.94µM*; KB-3-1 cytotox: inactive; TGFb confirm: inconclusive; HepG2 tox-2: -22.1%; TGFb CCL64 inh: inconclusive; COP TGFb inh: 7.9%

What do the screens show for `CCC(C(=O)NCc1ccccc1Cl)n1c(=O)c2cccn2c2ccccc21` (stereo not drawn)?
TGFb inhibitor: inconclusive; HepG2 tox-1: -2.7%

How did COc1ccc(O)c(CN2CCC3(CCC(CNC(=O)C4CCCO4)O3)CC2)c1 (stereo not drawn) do in these assays?
S2 tox: inactive

How did CC[C@@H]1C(c2ccccc2)=NN(c2ccccc2)[C@H]1C(=O)N1CCOC1=O do in these assays?
TGFb inhibitor: inconclusive; KB-V1 cytotox: inactive; ATXN2 expr inh: -12.2%; HepG2 tox-1: -20.2%; KB-3-1 cytotox: inactive; TGFb confirm: -13.2%; HepG2 tox-2: 0.1%; TGFb CCL64 inh: -2.4%; COP TGFb inh: -10.2%

How did COC(=O)c1ccc(Cn2c(C)c(C(=O)NCc3ccc(Cl)c(Cl)c3)sc2=O)o1 do in these assays?
TGFb inhibitor: 12.6µM*; S2 tox: inactive; KB-V1 cytotox: inconclusive; ATXN2 expr inh: inconclusive; HepG2 tox-1: -5.8%; KB-3-1 cytotox: inactive; TGFb confirm: 23.1µM*; HepG2 tox-2: -20.5%; TGFb CCL64 inh: -6.0%; COP TGFb inh: 0.0%

Results for O=C(NCc1cccnc1)c1nn(-c2ccc(Cl)cc2)nc1CO ?
TGFb inhibitor: 0.0%; HepG2 tox-1: 0.9%

How did Cc1ccccc1C(=O)N1CCN(c2ccc(NC(=O)c3ccc([N+](=O)[O-])o3)cc2)CC1 do in these assays?
TGFb inhibitor: 3.16µM*; S2 tox: inconclusive; KB-V1 cytotox: inconclusive; ATXN2 expr inh: -27.8%; HepG2 tox-1: 1.12µM*; KB-3-1 cytotox: 5.8µM*; TGFb confirm: 6.51µM*; HepG2 tox-2: 16.4µM*; TGFb CCL64 inh: -6.8%; COP TGFb inh: inconclusive
